This is an account of results in the supplement of paper PMC11624193, “Coupling cellular drug-target engagement to downstream pharmacology with CeTEAM” (Nature Communications, 2024).

Structures can show the parent of a compound that is named as a salt. A number with no mark means an inactive call.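 Rule for the calls: active = log2 fold change beyond 2 SD from the library mean after excluding viability outliers; inactive = within 2 SD.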

In the assay the target is PARP1 L713F-nLuc biosensor (HCT116) (UniProt P09874). The assay can be described thus: PARP1 L713F-nLuc/akaLuc ratio relative to DMSO control (biosensor stabilization) (fold change); higher = more PARP1 biosensor stabilization (target engagement / stabilizer), active = hit call of the paper. The settings on record: stock concentration (mM; final µM = stock mM x 1): 10; 24 h.
Sequence of PARP1 L713F-nLuc biosensor (HCT116) (P09874 whole entry L713F, looked up): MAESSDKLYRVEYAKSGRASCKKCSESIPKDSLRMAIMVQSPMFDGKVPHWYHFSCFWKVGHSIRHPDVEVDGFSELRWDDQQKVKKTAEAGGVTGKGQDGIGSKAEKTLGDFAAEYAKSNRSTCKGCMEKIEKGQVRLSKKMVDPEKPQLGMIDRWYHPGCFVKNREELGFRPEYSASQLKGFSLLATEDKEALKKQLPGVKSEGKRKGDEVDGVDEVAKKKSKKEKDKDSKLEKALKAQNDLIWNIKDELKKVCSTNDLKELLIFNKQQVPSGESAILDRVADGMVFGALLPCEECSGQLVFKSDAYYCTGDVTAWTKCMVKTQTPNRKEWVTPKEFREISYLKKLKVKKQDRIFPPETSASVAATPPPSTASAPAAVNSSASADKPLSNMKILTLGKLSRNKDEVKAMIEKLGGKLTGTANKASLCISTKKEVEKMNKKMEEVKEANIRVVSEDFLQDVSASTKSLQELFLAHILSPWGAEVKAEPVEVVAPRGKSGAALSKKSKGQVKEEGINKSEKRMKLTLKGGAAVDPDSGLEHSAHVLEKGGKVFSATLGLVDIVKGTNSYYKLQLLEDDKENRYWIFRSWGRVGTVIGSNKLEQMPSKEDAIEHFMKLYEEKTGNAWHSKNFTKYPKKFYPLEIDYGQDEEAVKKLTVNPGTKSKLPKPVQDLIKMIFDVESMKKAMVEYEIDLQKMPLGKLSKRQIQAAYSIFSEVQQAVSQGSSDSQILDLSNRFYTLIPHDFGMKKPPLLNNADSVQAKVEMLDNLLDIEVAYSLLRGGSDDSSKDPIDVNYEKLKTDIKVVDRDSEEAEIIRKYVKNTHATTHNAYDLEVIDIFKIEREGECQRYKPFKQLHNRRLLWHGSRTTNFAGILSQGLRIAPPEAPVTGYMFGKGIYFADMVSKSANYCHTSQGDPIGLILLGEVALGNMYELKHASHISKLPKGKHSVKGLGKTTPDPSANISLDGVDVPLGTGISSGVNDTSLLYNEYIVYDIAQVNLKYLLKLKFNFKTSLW
As for `COc1ccc(CN2CCC(c3ccc4nc(C(=O)N5CCN(Cc6ccc(C(F)(F)F)cc6)CC5)[nH]c4c3)CC2)cn1`, the “PARP1 L713F-nLuc/akaLuc ratio” value was 0.348.
The result for `N#CC[C@H](C1CCCC1)n1cc(-c2ncnc3[nH]ccc23)cn1` [Ruxolitinib] reads 0.544; that for `C[C@]12CCCN1CC1=NNC(=O)c3cc(F)cc4[nH]c2c1c34` [Pamiparib], 5.97 (active).
The figure for `OC1CCC(Nc2ncc3nc(Nc4c(F)cc(F)cc4F)n([C@H]4CCOC4)c3n2)CC1` (stereo partly drawn) [Tanzisertib(CC-930)] is 1.11.
As for `CC(C)NC[C@@H](C(=O)N1CCN(c2ncnc3c2[C@H](C)C[C@H]3O)CC1)c1ccc(Cl)cc1` [Ipatasertib (GDC-0068)], the “PARP1 L713F-nLuc/akaLuc ratio” value is 0.669.
The figure for `O=c1ncn2nc(Sc3ccc(F)cc3F)ccc2c1-c1c(Cl)cccc1Cl` is 0.808.
The result for `CCC1=C[C@@H]2CN(C1)Cc1c([nH]c3ccccc13)[C@@](C(=O)OC)(c1cc3c(cc1OC)N(C)[C@H]1[C@@](O)(C(=O)OC)[C@H](OC(C)=O)[C@]4(CC)C=CCN5CC[C@]31[C@@H]54)C2` [Vinorelbine Tartrate] reads 0.576; that for `CC(NC(=O)c1ccccc1/N=C/c1c(O)ccc2ccccc12)c1ccccc1` (stereo not drawn) [Sirtinol], 0.699; that for `N#Cc1ccc(-c2csc(NN=C3CCCC3)n2)cc1` [Remodelin (hydrobromide)], 0.897.
The result for `CN(C)[C@H]1CN(C2CCc3cccc(F)c32)C[C@@H]1c1ccc(N2CCN(S(C)(=O)=O)CC2)cc1` (stereo partly drawn) reads 4.18 (active); that for `CN1CCC(CNc2ccc3ncc(-c4cccc(OC(F)(F)F)c4)n3n2)CC1`, 1.51.
Turning to `O=C([C@@H](Cc1cccc(C(F)(F)F)c1)NS(=O)(=O)c1cc(F)c2c(c1)CCNC2)N1CCCC1` [PFI-2 (hydrochloride)], the “PARP1 L713F-nLuc/akaLuc ratio” value was 0.92.
The result for `O=C(O)[C@]1(Cc2cccc(Nc3nccs3)n2)CC[C@@H](Oc2cccc(Cl)c2F)CC1` reads 1.05; that for `CC(C)(C)c1nc2c3cc[nH]c(=O)c3c3cc(F)ccc3c2[nH]1` [Pyridone 6], 0.692.
For the compound `C=C(C)[C@@H]1CCC(C)=C[C@H]1C1=C(O)C(=O)C(CCCCC)=C(NCc2ccccc2)C1=O`, the “PARP1 L713F-nLuc/akaLuc ratio” value is 1.39.
The result for `O=C(O)Cn1nnc(-c2ccc(CN(CCCCOc3ccc(CN4CCCC4)cc3)CCc3ccccc3)cc2)n1` [TH1834 (dihydrochloride)] reads 1.29.
The figure for `C[C@@H]1C[C@H]2[C@@H]3CCC4=CC(=O)C=C[C@]4(C)[C@@]3(F)[C@@H](O)C[C@]2(C)[C@@]1(O)C(=O)CO` [Dexamethasone (DHAP)] is 1.03; for `O=C1/C(=C/c2ccc(O)c(Br)c2)CCC/C1=C\c1ccc(O)c(Br)c1` [Histone Acetyltransferase Inhibitor II] it is 2.06; for `Nc1nc(NC2CC2)cc(-c2cccc(Cl)c2Cl)n1` it is 1.94.
The figure for `O=C(c1cccc(Br)c1)N1CCC(N2CCCC2)CC1` is 0.886.
In the case of `CNC(=O)c1cnc(NC(=O)C2CC2)cc1Nc1cccc(-c2ncc(F)cn2)c1OC`, the “PARP1 L713F-nLuc/akaLuc ratio” value is 0.696.
The figure for `CCN(CC)c1ccc(C=NNC(=O)c2ccncc2)c(O)c1` is 0.543; for `NC(=O)c1cccc2cn(-c3ccc([C@@H]4CCCNC4)cc3)nc12` [Niraparib (MK-4827)] it is 6.42 (active).
The result for `CS(=O)(=O)c1ccc(C(=O)Nc2ccc(Cl)c(-c3ccccn3)c2)c(Cl)c1` [Vismodegib (GDC-0449)] reads 1.11; that for `O=C(/C=C\n1cnc(-c2cc(C(F)(F)F)cc(C(F)(F)F)c2)n1)NNc1cnccn1` [Selinexor (KPT-330)], 0.434; that for `C[C@H](Nc1ncnc2nc[nH]c12)c1cc2cccc(Cl)c2c(=O)n1-c1ccccc1` [Duvelisib (IPI-145, INK1197)], 0.838.
The result for `COc1cc(OC)cc(-c2noc(N3CCN(C)C4(CCN(c5ccnc(C)c5)CC4)C3)n2)c1` reads 0.971.
On to `CC(=O)O[C@@]12CO[C@@H]1C[C@H](O)[C@@]1(C)C(=O)[C@H](O)C3=C(C)[C@@H](OC(=O)[C@H](O)[C@@H](NC(=O)OC(C)(C)C)c4ccccc4)C[C@@](O)([C@@H](OC(=O)c4ccccc4)[C@H]21)C3(C)C` [Docetaxel], for which the “PARP1 L713F-nLuc/akaLuc ratio” value was 1.44.
